IL1B secr inh – inhibitors of inflammasome signaling (IL-1 beta secretion); THP-1 LPS/ATP IL-1B secretion, AlphaLISA, 16 h; active compounds read low; activity change, % at 57.5 µM; actives 4.7% (n = 360,000); AID 743279; in the data active = activity change below about -50%; inconclusive = mostly about -30% to -49%
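THP-1 cells pretreated 1 hr with compounds (up to 57.5 uM final), then stimulated with LPS (250 ng/mL final) plus ATP (1.25 mM final); secreted IL-1B measured by AlphaLISA after 16 hr, decreased signal indicating inhibition.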
uPA surface inh – cell surface uPA generation inhibition | cell surface uPA generation assay, qHTS | Potency, µM (highest dose often 38.3 µM), without a hit: at the top dose activity change, negative = inhibition, actives largely listed as inhibitors | actives 0.31% (n = 330,000) | AID 540303; active = well fitted inhibition curve with a large enough effect; inconclusive = small, poorly fitted or top-dose-only effect; inactive = no such curve, though single readings can be large or run the other way; tested in mouse RAW 264.7 cells; also: potency is read from the fitted curve at half-maximal effect; nearly all actives have a fitted effect of over 55% in size
HT1080NT lethal – kills 2HG-producing HT-1080-NT fibrosarcoma cells; HT-1080-NT fibrosarcoma viability, CellTiter-Glo ATP luminescence, 48 h; Potency, µM (doses to about 46.1 µM), for inactives: at the top dose activity, negative = less viability, most hits filed as cytotoxic; actives 1.6% (n = 360,000); AID 686970;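 also: NT is the 2HG producing partner of a matched IDH1 knockdown line; potency is read from the fitted curve at half-maximal effect; 0% = DMSO-treated cells and -100% = media-only wells without cells; nearly all actives have a fitted effect of over 55% in size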
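750 cells/well, RPMI + 5% FBS; 2 h settle, compound pin-transfer, 48 h at 37 degrees C. CellTiter-Glo 10 min RT, luminescence. Normalized to DMSO and media-only wells.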
HT1080 IDH1KD tx – HT-1080 IDH1 knockdown cell toxicity (counter line); AID 686971; Potency, µM (top dose mostly 46.1 µM), inactives show at the highest dose activity, negative = toxicity, actives largely listed as cytotoxic; HT-1080 IDH1 knockdown viability, ATP luminescence, 48 h; actives 2% (n = 360,000);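 also: potency is read from the fitted curve at half-maximal effect; 0% = DMSO wells and -100% = cell-free medium wells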
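Knockdown cells (IDH1KD HT-1080) received compounds 2 h after plating at 750 cells/well and were kept 48 h at 37 °C in 5% FBS RPMI. A CellTiter-Glo luminescence read gave % activity for curve fitting.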
TDP1 cell CPT – DT40-hTDP1 cell growth loss with CPT; actives 12% (n = 420,000); chicken DT40 Tdp1-/-;hTDP1 cells + 20 nM CPT, ATP luminescence, 48 h; Potency, µM (doses to about 46.2 µM), for the others: at the top dose activity change, negative = growth inhibition, usual class: inhibitors; also: potency is read from the fitted curve at half-maximal effect; nearly all actives have a fitted effect of over 55% in size
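Cell growth measured by CellTiter-Glo luminescence after a minimum 48 h, 37 C compound exposure with 20 nM CPT in Tdp1-knockout DT40 cells stably expressing hTDP1, seeded 400/well; qHTS titration format.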
DT40 TDP1 no CPT – qHTS for Inhibitors of human tyrosyl-DNA phosphodiesterase 1 (TDP1): qHTS in cells in absence of CPT. Potency, µM (top dose mostly 46.2 µM), without a hit: at the highest dose activity change, negative = growth inhibition, most hits filed as inhibitors. actives 15% (n = 420,000). DT40 Tdp1-/- hTDP1 cells, no CPT, ATP luminescence, 48 h; also: potency is read from the fitted curve at half-maximal effect; nearly all actives have a fitted effect of over 55% in size
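A cellular qHTS used chicken DT40 cells lacking endogenous Tdp1 but carrying stably transfected human TDP1. Compounds were applied without camptothecin, and cell growth kinetics were judged by ATP-dependent luminescence after ≥48 hr.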
Active calls of the source: *; ? = inconclusive; . = no result given. Hits are enriched below; roughly 19% of the tested compounds scored in any of these assays. Unless noted, calls follow the shape of the dose curve; as a rule, active = well fitted curve in the direction sought with a large enough effect; inconclusive = small, poorly fitted or top-dose-only effect, or another doubt; inactive = no such curve, though single readings can be large; an effect the other way counts as inactive or inconclusive. Unless noted, % is scaled to controls: 0 for no effect and ±100 for the full control effect.

SMILES	IL1B secr inh	uPA surface inh	HT1080NT lethal	HT1080 IDH1KD tx	TDP1 cell CPT	DT40 TDP1 no CPT
O=C(Nc1ccc(N2CCCC2)c(Cl)c1)c1ccc([N+](=O)[O-])o1	-109.4*	-3.9%	5.8µM*	5.8µM*	8.2µM*	18.4µM*
CCc1ccc(CNC(=O)c2ccc(CSc3nc4ccncc4n3Cc3ccc(OC)cc3)cc2)cc1	.	.	.	.	23.1µM*	?
Cc1cccc(C)c1NC(=S)N/N=C/c1ccccc1C(=O)O	1.4	-2.1%	6.7%	12.4%	3.5%	2.1%
O=c1[nH]cnc2c1c(-c1ccccc1)cn2-c1cccc(Cl)c1	-7.0	-4.3%	-6.6%	-0.7%	?	?
COc1cc(OC)cc(C(=O)Nc2ccc(N3CCN(C(=O)c4cccs4)CC3)cc2)c1	-8.6	-11.1%	?	-19.6%	5.8µM*	5.17µM*
COc1cc(OC)c(N(C)S(=O)(=O)c2cccc(C(=O)OCc3c(C)noc3C)c2)cc1Cl	61.1	1.5%	-13.3%	-15.3%	?	23.1µM*
COc1cc(/C=C(\C#N)C(=O)NCC2CCCO2)ccc1OCCC(C)C (configuration not stated)	4.0	-0.4%	-15.4%	-4.9%	20.6µM*	16.4µM*
Cc1sc(-n2c(C)cc(/C=N/n3cnnc3)c2C)c(C#N)c1C	0.0	4.2%	-20.8%	?	16.4µM*	20.6µM*
CC(=O)c1c(C)n(-c2ccc(Cl)cc2)c2ccc(O)cc12	2.1	10.0%	-1.9%	11.7%	?	-19.8%
CN(CC(=O)Nc1n[nH]c(=S)s1)S(=O)(=O)c1cccc2cccnc12	20.1	9.1%	-0.1%	0.7%	-0.2%	4.9%
COc1cccc(C(=O)Oc2cc3c4c(c2)C(C)=CC(C)(C)N4C(=O)C3=O)c1	28.8	?	7.08µM*	4.47µM*	3.66µM*	3.66µM*
O=CNc1cc(-c2ccccc2)cn2c(-c3ccc(F)c(Cl)c3)cnc12	29.3	.	-11.5%	?	23.1µM*	23.1µM*
Cc1cc(=O)[nH]c(N2CCCNCC2)n1	-0.1	3.0%	2.7%	8.1%	-28.8%	-13.2%
COc1ccc(-c2ccccc2NC(=O)C2CCCN(Cc3ccc(C)o3)C2)cc1 (configuration not stated)	-7.1	-25.7%	-1.0%	-8.3%	?	?
Cc1ccc(C2c3c(-c4ccccc4O)n[nH]c3C(=O)N2Cc2ccncc2)cc1 (configuration not stated)	?	-16.5%	?	?	?	23.1µM*
CCCCCCN1Cc2ccccc2C1	-0.1	11.1%	12.1%	4.1%	1.3%	-20.2%
COc1ccc(-n2cc(C(=O)N(CCN(C)C)Cc3ccccc3)c3ccccc3c2=O)cc1	.	.	.	.	-26.7%	?
CC1(C(=O)NS(=O)(=O)Cc2ccccc2)CCN1C(=O)Cc1ccc(-c2ccccc2)cc1 (configuration not stated)	37.6	.	1.4%	1.4%	16.8%	-10.4%
COCCNC(=S)N=Nc1c(O)[nH]c2ccc([N+](=O)[O-])cc12	16.5	0.5%	2.6%	25.9µM*	6.5%	?
COc1ccc(S(=O)(=O)NCC(c2ccc3c(c2)OCO3)N2CCOCC2)cc1 (configuration not stated)	3.1	-18.4%	3.6%	1.4%	8.3%	0.6%
CCOC(=O)C1(CCc2ccccc2)CCN(Cc2c(O)cccc2OC)CC1	-91.7*	.	?	32.6µM*	25.9µM*	13µM*
NC(=S)NN=C1CCCCCCCCCC1	-1.0	-7.6%	5.3%	-5.7%	3.66µM*	10.3µM*
COc1ccc(N(C(=O)/C=C\C(=O)Nc2ccc(C)cc2)C(C(=O)NCc2ccco2)c2ccc(C)cc2)cc1 (configuration not stated)	.	.	.	.	6.51µM*	4.11µM*
Cc1nc(-c2cccc(NC(=O)c3cccc(S(=O)(=O)N4CCCC4)c3)c2)cs1	-4.2	-1.4%	-2.0%	-13.5%	?	23.1µM*
CCC1=Nc2cc(C(=O)NCCN3CCOCC3)ccc2Sc2ccc(C)cc21	9.5	6.0%	-3.1%	-9.6%	-9.9%	-0.4%
SMILES	IL1B secr inh	uPA surface inh	HT1080NT lethal	HT1080 IDH1KD tx	TDP1 cell CPT	DT40 TDP1 no CPT
COc1cccc(C(=O)Oc2c(Br)cc(Br)cc2/C=N/NC(=O)c2cc(C)[nH]n2)c1	85.7	3.98µM*	?	?	6.51µM*	9.2µM*
O=C(Nc1ccc(Cl)cc1)C1CCN(c2nc3ccccc3nc2C(F)(F)F)CC1	.	.	.	.	?	-29.2%
O=C(NCC(c1cccs1)S(=O)(=O)c1cccs1)c1ccccc1F (configuration not stated)	.	.	.	.	-10.7%	?
COc1ccc(Cl)cc1Nc1cc(C)nc2nc(-c3ccccc3C)nn12	.	.	.	.	5.7%	-5.4%
CCCN1C2=C(C(=O)CC(C)(C)C2)C(c2ccc(F)cc2)C2=C1c1ccccc1C2=O (configuration not stated)	-8.9	.	2.1%	6.9%	20µM*	?
COC(=O)c1ccc(C(=O)Nc2cc(Cl)ccc2Cl)cc1NC(=O)c1ccc(N(C)C)cc1	-12.1	5.7%	4.9%	-7.1%	25.9µM*	?
O=C(C1CCC1)N1CCCc2cc(S(=O)(=O)N3CCN(c4ccccc4)CC3)ccc21	-2.8	-2.7%	-0.2%	0.0%	18.4µM*	?
COc1ccccc1CCNC(=O)CNC(=O)c1ccc2ccccc2c1	-7.0	-2.5%	-6.2%	-2.1%	?	?
COc1ccc(N2CCN(C(=O)c3cccn4c(=O)c5ccccc5nc34)CC2)cc1	7.1	1.0%	-1.6%	-8.6%	-21.4%	-22.3%
Cc1c(Cl)cccc1NC(=O)N1CCC(CN2CCOCC2)CC1	.	.	.	.	-12.8%	-12.5%
CC(C)OCC1CO1 (configuration not stated)	23.1	-6.4%	18.2%	0.6%	4.2%	?
CCCOP(=O)(OCCC)c1c([N+](=O)[O-])cc(C(F)(F)F)cc1[N+](=O)[O-]	-73.4*	-10.8%	?	?	?	18.4µM*
Cc1ccccc1-c1cnc2c(c1)C(=O)N([C@@H](C)CO)C[C@@H](C)[C@H](CN(C)Cc1ccccc1F)O2	-22.0	.	-4.5%	-5.4%	?	16.4µM*
C=CCn1c(=O)c2c(nc(-c3ccccc3)n2C)n(C)c1=O	.	.	.	.	-27.1%	0.1%
Cc1ccc(-c2noc(C3CC(=O)N(c4ccc5c(c4)OCCO5)C3)n2)cc1 (configuration not stated)	.	.	.	.	-9.4%	-5.4%
Cc1ccc(S(=O)(=O)N(C)C[C@@H]2Oc3ccc(NC(=O)CCC(F)(F)F)cc3CC(=O)N([C@@H](C)CO)C[C@@H]2C)cc1	46.3	?	2.06µM*	4.61µM*	4.11µM*	5.8µM*

Assay outcomes deposited in PubChem by National Center for Advancing Translational Sciences (NCATS).
